From PubChem BioAssay (EPA / NIEHS)
Results filed as inconclusive are left out. The source made the active and inactive calls. The calls were made as follows, unless noted: active = hit-call score of the fitted dose curve at least 0.9, where 1 is the maximum; inactive = score below 0.9.

How the values were obtained:
[1] = ATG_PBREM_CIS: Attagene CIS-FACTORIAL HepG2 Assay for human Phenobarbital-responsive Enhancer Module (PBREM) (AID 2282955); conditions: HepG2 PBREM cis-reporter, Attagene multiplexed transcription; actives raise or lower the signal
Summary of the method: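 Readout: reporter mRNA, fluorescent RT-PCR fragments separated by capillary electrophoresis. System: HepG2 transiently transfected with cis-regulated reporter units. Exposure: 24 h. Analysis: bidirectional, DMSO baseline.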

[2] = molecular target: Paired box protein Pax-6 (Homo sapiens) (UniProt P26367); experiment: ATG_Pax6_CIS: Attagene CIS-FACTORIAL HepG2 Assay for human Paired Box 6 (PAX6) (AID 2282956); conditions: HepG2 CIS-FACTORIAL PAX6 reporter transcription, RNA readout; actives raise or lower the signal
Sequence of Paired box protein Pax-6 (Homo sapiens) (P26367 whole entry, looked up): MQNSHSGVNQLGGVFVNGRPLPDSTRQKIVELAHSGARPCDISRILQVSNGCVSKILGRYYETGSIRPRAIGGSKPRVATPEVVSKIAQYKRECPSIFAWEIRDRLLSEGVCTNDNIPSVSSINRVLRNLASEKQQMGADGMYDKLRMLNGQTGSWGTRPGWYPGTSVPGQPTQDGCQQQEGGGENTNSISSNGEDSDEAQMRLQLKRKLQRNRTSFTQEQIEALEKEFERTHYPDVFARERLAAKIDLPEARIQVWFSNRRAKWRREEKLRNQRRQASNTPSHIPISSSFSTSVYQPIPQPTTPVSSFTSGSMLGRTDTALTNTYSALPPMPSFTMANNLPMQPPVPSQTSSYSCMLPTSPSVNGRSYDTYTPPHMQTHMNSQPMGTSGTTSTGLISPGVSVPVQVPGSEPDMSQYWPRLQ
Summary of the method: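 Readout: reporter transcript fluorescence after RT-PCR and capillary electrophoresis. Cells: HepG2, transiently transfected with cis-regulated MRTUs. Exposure 24 h. Gain or loss of signal fitted bidirectionally relative to DMSO.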

[3] = ATG_PXRE_CIS: Attagene CIS-FACTORIAL HepG2 Assay for human Pregnane X Receptor Element (PXRE) (AID 2282957); conditions: HepG2 Attagene CIS-FACTORIAL PXRE reporter, mRNA; actives raise or lower the signal
Summary of the method: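 Read-out: fluorescence of reporter-specific RT-PCR products resolved by capillary electrophoresis, fitted bidirectionally relative to DMSO. Human HepG2 liver cells carried transfected cis-promoter reporter units and were exposed to chemicals for 24 h.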

[4] = ATG_PPRE_CIS: Attagene CIS-FACTORIAL HepG2 Assay for human Peroxisome Proliferator-activated Response Element (PPRE) (AID 2282958); conditions: HepG2 PPRE cis-element reporter, Attagene transcription factor profiling; actives raise or lower the signal
Summary of the method: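 After human HepG2 hepatoma cells were transiently transfected with cis-promoter reporter constructs, they were exposed to test chemicals for 24 hours. Reporter RNA was then reverse-transcribed, PCR-amplified, FAM-labeled, HpaI-digested and quantified by capillary electrophoresis.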

[5] = ATG_RORE_CIS: Attagene CIS-FACTORIAL HepG2 Assay for human RAR-related Orphan Receptor Element (RORE) (AID 2282959); conditions: HepG2 Attagene cis-factorial RORE reporter, mRNA; actives raise or lower the signal
Summary of the method: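 Measured here: transcript induction of a cis-regulated reporter in HepG2 cells transiently transfected via FuGene 6. After 24 h, RNA was processed by RT-PCR and fluorescent capillary electrophoresis; DMSO defined baseline activity.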

[6] = ATG_Sox_CIS: Attagene CIS-FACTORIAL HepG2 Assay for human SRY-box transcription factor (SOX) (AID 2282960); conditions: HepG2 Attagene cis-factorial SOX reporter, mRNA; actives raise or lower the signal
Summary of the method: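 Using transiently transfected HepG2 cells, reporter transcription driven by cis elements was assessed 24 h after dosing. Signal was fluorescence of capillary-separated RT-PCR products, with DMSO defining baseline activity.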

[7] = molecular target: Transcription factor Sp1 (Homo sapiens) (UniProt P08047); experiment: ATG_Sp1_CIS: Attagene CIS-FACTORIAL HepG2 Assay for human Specificity Protein 1 (Sp1) (AID 2282961); conditions: HepG2 Sp1 cis-reporter transcription, actives raise or lower the signal
Sequence of Transcription factor Sp1 (Homo sapiens) (P08047 whole entry, looked up): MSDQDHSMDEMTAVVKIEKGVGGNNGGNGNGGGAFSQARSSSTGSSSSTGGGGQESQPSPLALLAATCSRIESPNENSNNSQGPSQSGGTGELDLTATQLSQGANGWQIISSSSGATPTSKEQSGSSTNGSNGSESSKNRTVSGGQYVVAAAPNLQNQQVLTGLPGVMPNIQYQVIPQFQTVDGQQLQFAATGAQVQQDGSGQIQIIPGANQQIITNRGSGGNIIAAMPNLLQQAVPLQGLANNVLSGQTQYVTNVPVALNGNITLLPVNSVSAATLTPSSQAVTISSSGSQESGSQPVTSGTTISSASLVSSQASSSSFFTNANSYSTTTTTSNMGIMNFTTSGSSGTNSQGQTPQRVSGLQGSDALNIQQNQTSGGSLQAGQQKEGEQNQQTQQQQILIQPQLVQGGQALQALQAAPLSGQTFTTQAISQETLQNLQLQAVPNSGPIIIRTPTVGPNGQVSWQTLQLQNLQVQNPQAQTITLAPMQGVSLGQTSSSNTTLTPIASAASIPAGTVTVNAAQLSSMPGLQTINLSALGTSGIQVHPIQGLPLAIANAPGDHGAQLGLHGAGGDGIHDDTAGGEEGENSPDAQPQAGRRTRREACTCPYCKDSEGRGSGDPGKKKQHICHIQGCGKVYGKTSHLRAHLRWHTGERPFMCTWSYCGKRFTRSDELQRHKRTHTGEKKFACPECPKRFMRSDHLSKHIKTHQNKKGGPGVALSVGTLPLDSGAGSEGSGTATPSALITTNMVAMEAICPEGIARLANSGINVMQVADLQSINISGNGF
Summary of the method: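 After transient transfection of HepG2 cells with cis-promoter reporter units and 24 h chemical treatment, reporter transcripts were quantified by RT-PCR and capillary electrophoresis fluorescence. Gain- and loss-of-signal fitted against DMSO.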

[8] = ATG_SREBP_CIS: Attagene CIS-FACTORIAL HepG2 Assay for human Sterol Regulatory Element Binding (SREBP) (AID 2282962); conditions: HepG2 Attagene cis-factorial SREBP reporter, mRNA; actives raise or lower the signal
Summary of the method: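 Readout: fluorescent reporter-transcript peaks resolved by capillary electrophoresis after RT-PCR. Cells were human HepG2 carrying transfected cis-promoter reporter constructs, dosed for 24 h. Gain or loss of signal was fitted against DMSO controls.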

[9] = molecular target: Signal transducer and activator of transcription 3 (Homo sapiens) (UniProt P40763); experiment: ATG_STAT3_CIS: Attagene CIS-FACTORIAL HepG2 Assay for human Signal Transducer and Activator of Transcription 3 (STAT3) (AID 2282963); conditions: HepG2, Attagene cis-factorial STAT3 reporter transcription; actives raise or lower the signal
Sequence of Signal transducer and activator of transcription 3 (Homo sapiens) (P40763 whole entry, looked up, the tested form may be a part): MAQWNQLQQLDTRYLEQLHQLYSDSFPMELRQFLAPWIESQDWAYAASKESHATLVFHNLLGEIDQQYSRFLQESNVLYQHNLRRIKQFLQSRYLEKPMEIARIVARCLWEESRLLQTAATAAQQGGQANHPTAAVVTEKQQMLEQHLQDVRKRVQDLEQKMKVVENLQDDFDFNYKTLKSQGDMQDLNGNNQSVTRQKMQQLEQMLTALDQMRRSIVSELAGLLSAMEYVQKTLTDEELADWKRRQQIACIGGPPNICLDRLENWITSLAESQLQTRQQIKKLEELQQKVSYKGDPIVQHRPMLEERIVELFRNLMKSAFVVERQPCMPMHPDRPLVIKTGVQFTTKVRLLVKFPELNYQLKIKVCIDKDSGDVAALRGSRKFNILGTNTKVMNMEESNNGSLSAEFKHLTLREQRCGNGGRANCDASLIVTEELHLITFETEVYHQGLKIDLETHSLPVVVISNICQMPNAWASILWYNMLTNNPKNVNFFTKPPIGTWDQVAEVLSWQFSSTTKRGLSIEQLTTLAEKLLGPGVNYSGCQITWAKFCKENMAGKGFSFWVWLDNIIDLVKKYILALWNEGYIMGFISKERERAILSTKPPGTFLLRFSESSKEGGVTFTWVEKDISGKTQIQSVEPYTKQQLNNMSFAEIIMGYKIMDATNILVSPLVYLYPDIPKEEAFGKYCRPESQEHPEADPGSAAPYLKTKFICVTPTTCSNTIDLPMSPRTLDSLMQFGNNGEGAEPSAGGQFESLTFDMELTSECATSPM
Summary of the method: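 Fluorescence intensity of 6-FAM-labelled reporter fragments, separated by capillary electrophoresis after RT-PCR, gave the signal. Cells were HepG2 transfected with cis-element reporter units and treated 24 h; fitting was bidirectional relative to DMSO.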

[10] = ATG_TA_CIS: Attagene CIS-FACTORIAL HepG2 Assay for human TA Basal Promoter (AID 2282964); conditions: HepG2 Attagene CIS-factorial TA basal promoter reporter; actives raise or lower the signal
Summary of the method: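 Steps: transfect HepG2 with MRTUs; dose 24 h; isolate RNA, DNase-treat, reverse-transcribe; PCR and FAM-label reporter cDNA; digest with HpaI 2h at 37 C; run capillary electrophoresis. Activity fitted both directions against DMSO.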

[11] = ATG_TCF_b_cat_CIS: Attagene CIS-FACTORIAL HepG2 Assay for human T-Cell-Factor with beta-catenin (TCF/b-cat) (AID 2282965); conditions: HepG2 TCF/beta-catenin cis-reporter transcription, actives raise or lower the signal
Summary of the method: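 HepG2, transient MRTU transfection, cis-element-driven reporters (endogenous TFs). 24 h compound exposure. Readout: reporter mRNA by RT-PCR + 6-FAM primer extension, HpaI digest, capillary electrophoresis. Gain/loss fit vs DMSO baseline.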

[12] = ATG_TAL_CIS: Attagene CIS-FACTORIAL HepG2 Assay for human TAL Basal Promoter (AID 2282966); conditions: HepG2 Attagene cis-factorial TAL promoter reporter; actives raise or lower the signal;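 also: background control endpoint measuring basal TAL promoter reporter mRNA not a specific factor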
Summary of the method: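 HepG2, transient MRTU transfection, 24 h compound exposure; RNA → oligo(dT) RT → PCR → 6-FAM primer extension → HpaI digest → CE fluorescence. Bidirectional curve fit vs DMSO. Background-control readout.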

[13] = ATG_TGFb_CIS: Attagene CIS-FACTORIAL HepG2 Assay for human Transforming Growth Factor (TGF) (AID 2282967); conditions: HepG2 Attagene CIS TGFb reporter, mRNA transcription; actives raise or lower the signal
Summary of the method: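 Cells were dosed for 24 hours, after which total RNA was reverse-transcribed and reporter sequences amplified, labeled and sized by capillary electrophoresis. Activity was fitted in both directions against DMSO.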

[14] = ATG_VDRE_CIS: Attagene CIS-FACTORIAL HepG2 Assay for human Vitamin D Receptor Element (VDRE) (AID 2282968); conditions: HepG2 VDRE cis-reporter transcription, actives raise or lower the signal
Summary of the method: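 Compounds were applied for 24 h to HepG2 cells transfected with promoter-regulated reporter units. Total RNA was reverse-transcribed, and reporter amplicons were fluorescently labelled and sized by capillary electrophoresis.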

[15] = molecular target: Nuclear receptor subfamily 1 group I member 3 (Homo sapiens) (UniProt Q14994); experiment: ATG_CAR_TRANS: Attagene TRANS-FACTORIAL HepG2 Assay for human Constitutive Androstane Receptor (CAR) (AID 2282969; active = hit-call score of the fitted dose curve at least 0.9, where 1 is the maximum;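 also: activators raise reporter mRNA above DMSO so AC50 marks induction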); conditions: HepG2 Attagene TRANS-FACTORIAL CAR reporter
Sequence of Nuclear receptor subfamily 1 group I member 3 (Homo sapiens) (Q14994 whole entry, looked up, the tested form may be a part): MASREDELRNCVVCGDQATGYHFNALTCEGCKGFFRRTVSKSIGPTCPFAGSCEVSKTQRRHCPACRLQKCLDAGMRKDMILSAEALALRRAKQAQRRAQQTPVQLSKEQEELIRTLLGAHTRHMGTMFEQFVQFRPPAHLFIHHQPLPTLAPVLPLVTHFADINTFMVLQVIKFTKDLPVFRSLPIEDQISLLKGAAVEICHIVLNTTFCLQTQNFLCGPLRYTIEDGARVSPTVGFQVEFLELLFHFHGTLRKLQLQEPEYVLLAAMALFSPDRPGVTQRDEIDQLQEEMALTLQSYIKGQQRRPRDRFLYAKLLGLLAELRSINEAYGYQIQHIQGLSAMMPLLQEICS
Summary of the method: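 Transiently transfected HepG2, multiplex TRANS reporters (CAR-Gal4 chimera driving GAL4-UAS reporter). 24 h dosing. Readout: reporter transcript by RT-PCR + capillary electrophoresis, fluorescence intensity; positive direction vs DMSO.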

[16] = molecular target: Estrogen receptor (Homo sapiens) (UniProt P03372); experiment: ATG_ERa_TRANS: Attagene TRANS-FACTORIAL HepG2 Assay for human Estrogen Receptor alpha (ERa) (AID 2282970; active = hit-call score of the fitted dose curve at least 0.9, where 1 is the maximum); conditions: HepG2 Attagene TRANS ERa GAL4 reporter, mRNA
Sequence of Estrogen receptor (Homo sapiens) (P03372 whole entry, looked up, the tested form may be a part): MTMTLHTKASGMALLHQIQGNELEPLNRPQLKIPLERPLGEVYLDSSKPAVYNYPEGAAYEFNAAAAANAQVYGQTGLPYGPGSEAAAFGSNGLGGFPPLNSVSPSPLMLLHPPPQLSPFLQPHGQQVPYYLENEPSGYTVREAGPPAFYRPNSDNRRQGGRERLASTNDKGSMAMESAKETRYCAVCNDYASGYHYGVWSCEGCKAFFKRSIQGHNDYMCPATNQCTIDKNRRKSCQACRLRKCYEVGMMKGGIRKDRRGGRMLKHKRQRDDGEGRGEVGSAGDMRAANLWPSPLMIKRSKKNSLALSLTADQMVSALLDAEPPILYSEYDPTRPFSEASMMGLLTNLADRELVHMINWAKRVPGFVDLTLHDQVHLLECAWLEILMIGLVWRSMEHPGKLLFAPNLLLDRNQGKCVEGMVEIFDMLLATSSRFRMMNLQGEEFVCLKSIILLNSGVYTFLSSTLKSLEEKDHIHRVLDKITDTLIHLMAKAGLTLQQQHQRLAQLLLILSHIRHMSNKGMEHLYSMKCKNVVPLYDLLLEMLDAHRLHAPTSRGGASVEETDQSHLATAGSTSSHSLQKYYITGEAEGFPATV
Summary of the method: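 Reporter mRNA induction after 24 hours, detected by fluorescent RT-PCR and capillary electrophoresis, gives the read-out. Cells are HepG2 transiently transfected with GAL4-UAS reporter transcription units responding to chimeric NR-Gal4. Activity is taken as gain of signal over DMSO baseline.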

[17] = ATG_M_19_TRANS: Attagene TRANS-FACTORIAL HepG2 Assay for M19 Transcription Factor (Internal Marker) (AID 2282974; active = hit-call score of the fitted dose curve at least 0.9, where 1 is the maximum); conditions: HepG2 Attagene TRANS-FACTORIAL M19 internal marker reporter
Summary of the method: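 Gain-of-signal in reporter mRNA, relative to DMSO, was scored from capillary electrophoresis fluorescence. HepG2 cells carried transiently transfected multiple reporter transcription units and were incubated with test chemicals for 24 h.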

[18] = ATG_GAL4_TRANS: Attagene TRANS-FACTORIAL HepG2 Assay for GAL4 (Internal Marker) (AID 2282976; active = hit-call score of the fitted dose curve at least 0.9, where 1 is the maximum); conditions: HepG2 Attagene TRANS GAL4 internal marker reporter
Summary of the method: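 RT-PCR/capillary electrophoresis readout of reporter mRNA. HepG2, transient MRTU transfection (GAL4-UAS reporters), 24 h compound exposure. Background-control endpoint, positive direction vs DMSO baseline.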

[19] = molecular target: X-box-binding protein 1 (Homo sapiens) (UniProt P17861); experiment: ATG_Xbp1_CIS: Attagene CIS-FACTORIAL HepG2 Assay for human X-box Binding Protein 1 (XBP1) (AID 2282972); conditions: HepG2 XBP1 cis-element reporter, Attagene multiplex; actives raise or lower the signal
Sequence of X-box-binding protein 1 (Homo sapiens) (P17861 whole entry, looked up, the tested form may be a part): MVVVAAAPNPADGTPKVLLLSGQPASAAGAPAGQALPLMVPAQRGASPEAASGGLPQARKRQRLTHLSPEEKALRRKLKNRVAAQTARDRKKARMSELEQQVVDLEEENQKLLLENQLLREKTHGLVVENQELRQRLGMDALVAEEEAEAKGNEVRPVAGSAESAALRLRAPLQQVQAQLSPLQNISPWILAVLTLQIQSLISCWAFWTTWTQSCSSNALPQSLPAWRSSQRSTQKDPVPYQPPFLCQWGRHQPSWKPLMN
Summary of the method: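 Read-out: fluorescent reporter mRNA fragments resolved by capillary electrophoresis after RT-PCR. Human HepG2 liver cells carried transfected cis-promoter reporter units and were exposed to chemicals for 24 hours. Gain or loss of signal fitted relative to DMSO baseline.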

[20] = molecular target: Steroid hormone receptor ERR1 (Homo sapiens) (UniProt P11474); experiment: ATG_ERRa_TRANS: Attagene TRANS-FACTORIAL HepG2 Assay for human Estrogen-Related Receptor alpha (ERRa) (AID 2282971; active = hit-call score of the fitted dose curve at least 0.9, where 1 is the maximum); conditions: HepG2 Attagene TRANS reporter, ERRa transactivation
Sequence of Steroid hormone receptor ERR1 (Homo sapiens) (P11474 whole entry, looked up, the tested form may be a part): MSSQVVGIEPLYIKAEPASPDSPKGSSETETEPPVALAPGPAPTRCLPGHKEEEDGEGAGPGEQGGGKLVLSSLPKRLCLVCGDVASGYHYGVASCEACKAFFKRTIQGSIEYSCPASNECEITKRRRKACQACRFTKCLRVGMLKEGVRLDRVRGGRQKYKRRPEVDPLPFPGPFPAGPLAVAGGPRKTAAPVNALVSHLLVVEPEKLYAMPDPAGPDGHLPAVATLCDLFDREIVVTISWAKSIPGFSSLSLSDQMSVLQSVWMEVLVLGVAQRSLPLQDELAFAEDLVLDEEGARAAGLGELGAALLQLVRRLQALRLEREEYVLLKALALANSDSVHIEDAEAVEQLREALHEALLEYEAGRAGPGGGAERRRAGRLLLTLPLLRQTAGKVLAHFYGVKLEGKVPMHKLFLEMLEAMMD
Summary of the method: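 Transfected HepG2, 24 h dosing, ERRa-Gal4 chimera driving GAL4-UAS reporter. Readout: reporter mRNA via RT-PCR plus capillary electrophoresis (fluorescence). Positive direction vs DMSO control.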

SMILES: CC(=O)c1ccc2ccccc2c1
- outcome [1]: inactive
- outcome [2]: inactive
- outcome [3]: inactive
- outcome [4]: inactive
- outcome [5]: inactive
- outcome [6]: inactive
- outcome [7]: inactive
- outcome [8]: inactive
- outcome [9]: inactive
- outcome [10]: inactive
- outcome [11]: inactive
- outcome [12]: inactive
- outcome [13]: inactive
- outcome [14]: inactive
- outcome [15]: inactive
- AC50 [16]: 42.4 µM (active)
- outcome [17]: inactive
- outcome [18]: inactive

SMILES: CCCCOCC(C)OCC(C)O (stereo unspecified)
- outcome [1]: inactive
- outcome [2]: inactive
- outcome [3]: inactive
- outcome [4]: inactive
- outcome [5]: inactive
- outcome [6]: inactive
- outcome [7]: inactive
- outcome [8]: inactive
- outcome [9]: inactive
- outcome [10]: inactive
- outcome [11]: inactive
- outcome [12]: inactive
- outcome [13]: inactive
- outcome [14]: inactive
- outcome [15]: inactive
- outcome [16]: inactive
- outcome [19]: inactive
- outcome [17]: inactive

SMILES: CC(C)CCCC(C)(C)O
- outcome [1]: inactive
- outcome [2]: inactive
- outcome [3]: inactive
- outcome [4]: inactive
- outcome [5]: inactive
- outcome [6]: inactive
- outcome [7]: inactive
- outcome [8]: inactive
- outcome [9]: inactive
- outcome [10]: inactive
- outcome [11]: inactive
- outcome [12]: inactive
- outcome [13]: inactive
- outcome [14]: inactive
- outcome [15]: inactive
- outcome [17]: inactive
- outcome [18]: inactive

SMILES: CCOC(=O)COC(=O)c1ccccc1C(=O)OCC
- outcome [1]: inactive
- outcome [2]: inactive
- AC50 [3]: 50.1 µM (active)
- outcome [4]: inactive
- outcome [5]: inactive
- outcome [6]: inactive
- outcome [7]: inactive
- outcome [8]: inactive
- outcome [9]: inactive
- outcome [10]: inactive
- outcome [11]: inactive
- outcome [12]: inactive
- outcome [13]: inactive
- outcome [14]: inactive
- outcome [15]: inactive
- outcome [16]: inactive
- outcome [19]: inactive

SMILES: CC(=O)OC(C)(C)C1CC=C(C)CC1 (stereo unspecified)
- outcome [1]: inactive
- outcome [2]: inactive
- AC50 [3]: 36.9 µM (active)
- outcome [4]: inactive
- outcome [5]: inactive
- outcome [6]: inactive
- outcome [7]: inactive
- outcome [8]: inactive
- outcome [9]: inactive
- outcome [10]: inactive
- outcome [11]: inactive
- outcome [12]: inactive
- outcome [13]: inactive
- outcome [14]: inactive
- outcome [15]: inactive
- AC50 [16]: 61.7 µM (active)
- outcome [19]: inactive
- outcome [17]: inactive
- outcome [18]: inactive

SMILES: CC12CCC(C1)C(C)(C)C2O (stereo unspecified)
- outcome [1]: inactive
- outcome [2]: inactive
- outcome [3]: inactive
- outcome [4]: inactive
- outcome [5]: inactive
- outcome [6]: inactive
- outcome [7]: inactive
- outcome [8]: inactive
- outcome [9]: inactive
- outcome [11]: inactive
- outcome [12]: inactive
- outcome [14]: inactive
- outcome [15]: inactive
- outcome [16]: inactive
- outcome [19]: inactive
- outcome [18]: inactive

SMILES: COc1ccc(OC)cc1
- outcome [1]: inactive
- outcome [2]: inactive
- outcome [3]: inactive
- outcome [4]: inactive
- outcome [5]: inactive
- outcome [6]: inactive
- outcome [7]: inactive
- outcome [8]: inactive
- outcome [9]: inactive
- outcome [10]: inactive
- outcome [12]: inactive
- outcome [13]: inactive
- outcome [14]: inactive
- outcome [15]: inactive
- outcome [20]: inactive
- outcome [18]: inactive
